Values joined by “and” are separate entries in the source; they are usually repeats but may differ in a detail not shown here. Equal values may be shown once. Active and inactive are the calls of the source. Calls follow the shape of the full dose curve.
Assay: qHTS drug screen for cell cycle checkpoint inhibitors in PARPi-resistant BRCA-mutant ovarian cancer cell lines. (AID 1963452)
Settings: PEO1/OlaR viability, CellTiter-Glo luminescence, 96 h, stronger effect = lower value
How it was run: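 PEO1, PEO4 and PEO1/OlaR ovarian cancer cells, 600 per well, exposed 96 h at 37C to a dilution series. Viability read by CellTiter-Glo luminescence, normalized to DMSO and empty wells; activity summarized as Z-AUC.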

[1] = measured here: PEO1 parental Z-AUC

| SMILES | Z-AUC | Z-AUC [1] | Z-AUC (measured here: PEO4 Z-AUC) |
| --- | --- | --- | --- |
| Cc1ccc(NC(=O)c2ccc(CN3CCNCC3)cc2)cc1Nc1nccc(-c2cccnc2)n1 | 0.805 (inactive) | 0.225 | 0.453 |
| CCn1c(=O)c(-c2ccc(Cl)cc2Cl)cc2cnc(Nc3ccc(N4CCNCC4)c(F)c3)nc21 | -0.749 (inactive) | -0.47 | -0.502 |
| Cc1cn(CCN2CCN(c3ccccc3-c3cc(C#N)cc(C(=O)NCCCN4CCCC4)c3)CC2)c2ccccc12 | -0.259 (inactive) | -0.4 | -0.379 |
| CCOC(=O)[C@@]1(CCCCCCOc2ccc(Cl)cc2)CO1 | 1.19 (inactive) | 1.19 | 1.21 |
| O=C(CCl)Nc1cccc(NC2=NS(=O)(=O)c3ccccc32)c1 | -0.599 (inactive) | -0.67 | -0.526 |
| O=C(N[C@H]1CCC[C@H](CO)C1)C1CCN(c2nc3cc(Cl)c(-c4ccc(Cl)cc4)cc3o2)CC1 | -0.759 (inactive) | 0.237 | -0.768 |
| COC(=O)N1CC2(CC2)C[C@H](C(=O)NO)[C@H]1C(=O)N1CCN(c2ccccc2)CC1 | -0.244 (inactive) | -0.0786 | 0.341 |
| Cc1cccc(-c2[nH]ncc2-c2ccc(F)c(-c3cnn(CCO)c3)c2)n1 | 0.705 (inactive) | 0.508 | 1.13 |
| CS(=O)(=O)c1ccc(Oc2cc(F)cc(C#N)c2)c2c1[C@H](O)C(F)(F)C2 | 1.42 (inactive) | 1.01 | 0.7 |
| Cc1[nH]c2ccc(F)cc2c1-c1nc2c3cccnc3c3ncccc3c2[nH]1 | -1.49 (inactive) | -0.715 | -1.31 |
| O=C(Nc1ccc2[nH]nc(-c3ccncc3)c2c1)[C@@H]1CCN(CC(=O)N2CCN(c3ccc(-c4ncccn4)cc3)CC2)C1 | -0.198 (inactive) | -1.04 | -0.706 |
| COC(C)(C)CCn1nc(Nc2c(C)cccc2C)c2cnc(Nc3ccc(OCCN4CCCC4)c(F)c3)nc21 | -0.962 (inactive) | -0.494 | 0.564 |
| CCn1nc(C2CCN(C(=O)CCO)CC2)nc1-c1cnc(N)c(-c2nnc(C(C)(C)C)o2)n1 | 0.285 (inactive) | 0.385 | 0.568 |
| O=c1[nH]c([C@@H]2CCCN2)nc2c1oc1ccc(Cl)cc12 | 0.967 (inactive) | 1.19 | 1.1 |
| COc1cc(S(C)(=O)=O)ccc1Nc1nc2ccc(-c3ccc(NC(=O)[C@H](C)c4ccc(F)cc4)cc3)cn2n1 | 0.76 (inactive) | 0.0908 | 0.043 |
| O=C(NCCCNC(=O)c1ccc[nH]c1=O)c1cc(-c2ccccc2)on1 | 0.194 (inactive) | 0.0234 | -0.178 |

| SMILES | Z-AUC | Z-AUC [1] | Z-AUC (measured here: PEO4 Z-AUC) |
| --- | --- | --- | --- |
| CCCC(CCC)C(=O)Nc1ccn([C@@H]2O[C@H](CO)[C@@H](O)C2(F)F)c(=O)n1 | -1.13 (inactive) | -1.5 | -0.847 |
| COCC(=O)NC/C=C/c1ccc2ncnc(Nc3ccc(Oc4ccc(C)nc4)c(C)c3)c2c1 | -0.178 (inactive) | -0.29 | -0.0701 |
| Cn1ncc2cc(-c3cnc(N)c(Cl)c3N3CCC4(CCNC4=O)CC3)ccc21 | -0.513 (inactive) | -0.91 | -1.02 |
| COc1ccc2nc3n[nH]c(C)c3c(NCCOCCO)c2c1 | -0.331 (inactive) | 0.387 | 0.00576 |
| CCN(c1cc(-c2ccc(CN3CCOCC3)cc2)cc(C(=O)NCc2c(C)cc(C)[nH]c2=O)c1C)C1CCOCC1 | 0.506 (inactive) | 0.489 | 0.0284 |
| CS(=O)(=O)Nc1cc2occ(NC=O)c(=O)c2cc1Oc1ccccc1 | 0.738 (inactive) | 0.631 | 0.731 |
| Cn1ncc(Cl)c1-c1cc(C(=O)N[C@H](CN)Cc2cccc(F)c2)sc1Cl | 0.3 (inactive) | 0.0445 | 0.251 |
| C[C@@H]1CN(CC(=O)N2CC(C)(C)c3ncc(Cc4ccc(F)cc4)cc32)[C@@H](CN2CCOC[C@H]2C)CN1 | 1.68 (inactive) | 0.908 | 0.0229 |
| Cc1c[nH]c2ncnc(N3CCC(CN)(C(=O)Nc4cccc(OC(=O)N(C)C)c4)CC3)c12 | -0.731 (inactive) and 0.531 (inactive) | -0.27 and -0.244 | -0.694 and 1.07 |
| N#Cc1ccnc(Nc2cc(C3CCN(C4COC4)CC3)cc(N3CCC(F)(F)C3)n2)c1 | -0.647 (inactive) | -0.398 | 0.109 |
| Cc1cc(N2CCOCC2)ccc1Nc1nc(NC2CCCCC2)c2[nH]cnc2n1 | -0.0672 (inactive) | -0.748 | -0.826 |
| Nc1nc(OCc2cc(Br)cs2)c2[nH]cnc2n1 | -0.86 (inactive) | 0.672 | 0.221 |
| CC#C[C@@H](CC(=O)O)c1ccc(OCc2cccc(-c3ccc(C(F)(F)F)cc3)c2)cc1 | 0.0821 (inactive) | 0.579 | 0.882 |
| CCn1c(=O)c(-c2ccc(-c3cncs3)cc2Cl)cc2cnc(Nc3ccc(N4CCN(C)CC4)cc3)nc21 | -1.32 (inactive) | -0.743 | -0.961 |
| Cc1cc(-c2nc3cc(F)ccc3s2)ccc1NC(=O)[C@@H](N)CCCCN | -0.88 (inactive) | -1.06 | -1.32 |

— PubChem BioAssay (NCATS)
